For 20 compounds, Potency results are on record in PubChem BioAssay (Tox21).

Records with an inconclusive call do not appear. Entries that show only a call come without a potency. The source made the active and inactive calls. Calls come from the whole dose curve.

Sequence of D(2) dopamine receptor (Homo sapiens) (P14416 whole entry, looked up): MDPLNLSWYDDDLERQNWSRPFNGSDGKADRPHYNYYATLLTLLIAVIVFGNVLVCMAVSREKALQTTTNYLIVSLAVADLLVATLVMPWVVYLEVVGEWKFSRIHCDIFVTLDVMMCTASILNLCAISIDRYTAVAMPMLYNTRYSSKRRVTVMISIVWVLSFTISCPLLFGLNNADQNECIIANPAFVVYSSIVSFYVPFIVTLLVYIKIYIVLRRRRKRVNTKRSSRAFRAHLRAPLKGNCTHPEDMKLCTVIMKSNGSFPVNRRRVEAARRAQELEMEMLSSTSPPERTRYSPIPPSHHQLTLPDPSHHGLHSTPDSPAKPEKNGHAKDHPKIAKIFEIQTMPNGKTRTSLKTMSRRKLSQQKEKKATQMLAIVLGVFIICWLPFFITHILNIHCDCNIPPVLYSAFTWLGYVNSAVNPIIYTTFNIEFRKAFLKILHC

This test has as its target D(2) dopamine receptor (Homo sapiens) (UniProt P14416). The test can be described thus: Dopamine D2 receptor (DRD2) small molecule agonists, cell-based qHTS assay (AID 1963594). Note: nearly all actives have a fitted effect of over 35% in size. The settings on record: HEK293-DRD2 cAMP HTRF, agonist mode, 30 min; series mostly up to 92.4 µM. The procedure, abridged:
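HEK293 cells stably expressing DRD2 were cultured 24 h at 37 C, then given Ro20-1724 (0.1 mM final) and compounds for 10 min at room temperature. NKH477 (200nM) was then added for 30 min. cAMP was read by HTRF.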
Background: qHTS replaces the single test concentration by a dilution series.
With `O=C1O[C@H]([C@H](O)CO)C(O)=C1O`, the Potency entry is “inactive”.

As to `COC(=O)c1ccc(O)cc1`, the Potency result was “inactive”.

Take `S=c1nc[nH]c2nc[nH]c12`: the Potency entry was “inactive”.

As to `C[C@]12CCC(=O)C=C1CC[C@@H]1[C@@H]2C(=O)C[C@@]2(C)[C@H]1CC[C@]2(O)C(=O)CO`, the Potency entry is “inactive”.

For the compound `C/C=C/C(=O)N(CC)c1ccccc1C`, the Potency entry is “inactive”.

Consider `O=c1c(-c2ccc(O)cc2)coc2cc(O)cc(O)c12`, for which the Potency entry is “inactive”.

On to `CN(N=O)C(=O)N[C@@H]1[C@@H](O)[C@H](O)[C@@H](CO)O[C@@H]1O`, for which the Potency result was “inactive”.

As to `CCCCC1C(=O)N(c2ccccc2)N(c2ccccc2)C1=O`, the Potency result was “inactive”.

Turning to `CC12CCC(CC1)C(C)(C)O2`, the Potency result is “inactive”.

`OC[C@@H](O)[C@@H](O)[C@H](O)[C@H](O)CO`: the Potency result was “inactive”.

On to `CCCN(CCC)S(=O)(=O)c1ccc(C(=O)O)cc1`, for which the Potency result was “inactive”.

On to `Cc1ncc([N+](=O)[O-])n1CCO`, for which the Potency result was “inactive”.

`CCCCOC(=O)c1ccc(N)cc1`: the Potency entry is “inactive”.

On to `C#C[C@]1(O)CC[C@H]2[C@@H]3CCC4=CC(=O)CC[C@@H]4[C@H]3CC[C@@]21CC`, for which the Potency entry was “inactive”.

As to `c1ccc2c(c1)c1cccc3ccc4cccc2c4c31`, the Potency result is “inactive”.

For `CC1(C)O[C@@H]2C[C@H]3[C@@H]4C[C@H](F)C5=CC(=O)CC[C@]5(C)[C@H]4[C@@H](O)C[C@]3(C)[C@]2(C(=O)CO)O1`, the Potency result is “inactive”.

For the compound `CC(C)=CCC/C(C)=C/CO`, the Potency result was “inactive”.

Consider `CN1C(C(=O)Nc2ccccn2)=C(O)c2ccccc2S1(=O)=O`, for which the Potency result was “inactive”.

In the case of `Cc1noc(NS(=O)(=O)c2ccc(N)cc2)c1C`, the Potency result was “inactive”.

For the compound `Cc1cc(=O)n(-c2ccccc2)n1C`, the Potency result was “inactive”.
